# Reference: paper PMC7819943, “Rice protein-binding microarrays: a tool to detect cis-acting elements near promoter regions in rice”
# In all, about 35,000 sequences were measured (“fluorescence intensity (a.u.)”: median about 10,000, highest 2% from about 52,000 on). The sample as a whole holds a higher share of the highest values than the screen did.
# Biological target: T1, OsWOX13 (Oryza sativa, UniProt Q5QMM3 1-267)
# T1 sequence: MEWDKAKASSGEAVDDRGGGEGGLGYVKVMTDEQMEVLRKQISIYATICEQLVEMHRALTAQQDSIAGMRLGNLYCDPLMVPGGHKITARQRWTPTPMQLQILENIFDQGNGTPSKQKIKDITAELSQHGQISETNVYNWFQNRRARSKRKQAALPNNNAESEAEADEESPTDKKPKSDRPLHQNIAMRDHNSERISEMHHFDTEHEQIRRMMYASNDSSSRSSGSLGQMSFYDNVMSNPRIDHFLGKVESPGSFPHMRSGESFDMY
# Experiment: protein-binding microarray (RPBM); PBS, 2% BSA, 51.3 ng/ul salmon testes DNA, 50 uM zinc acetate, 200 nM TF, 25 C, 1 h; high values mean tight binding
# Conditions: protein: recombinant; tags: N-terminal polyhistidine and DsRed monomer fusion (pET32a); label: CyDye5-dUTP incorporated in the synthesized complementary strand; 3' TTTTT single-stranded linker to array surface; dsDNA, one strand shown
# Procedure, shortened: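 For the binding signal, per-feature fluorescence intensity was read in arbitrary units on an Axon 4000B scanner. Before scanning, a 2% BSA-blocked custom Agilent array made double-stranded with Cy5-dUTP was washed after 1 h at 25 °C with 200 nM protein and 50 µM zinc acetate. The proteins were Ni–NTA-purified transcription factors with N-terminal polyhistidine and DsRed fusions, expressed in E. coli BL21-CodonPlus.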
row,Sequence,binding signal
1,CAGCTGTTCTAATGATTTGAGATATATCAAACTTGTCAAACGGAGTCACCTAGTGCAG,3250 fluorescence intensity (a.u.)
2,CCCAATTAATTACAATGGGCCACACGCTCGTGGCCCAACTCGGAGTCACCTAGTGCAG,10900 fluorescence intensity (a.u.)
3,GTGAATTTGATAGGGCGATAAGGATAATAAACAAGAACATCGGAGTCACCTAGTGCAG,3540 fluorescence intensity (a.u.)
4,TGAAAGTAATTTGATGCTATAAGTCAAAGTTAAAGAGATGCGGAGTCACCTAGTGCAG,3500 fluorescence intensity (a.u.)
5,CGACTGGATTGAAGCATTTTCTGCCTAGCTGTCTGTCTCTCGGAGTCACCTAGTGCAG,10100 fluorescence intensity (a.u.)
6,TCACAATAGATAATTTATTCACTGAAAATTTTAGTTTTGGCGGAGTCACCTAGTGCAG,11100 fluorescence intensity (a.u.)
7,CATGATTAATTTTAGGCCGGTCATTGCTCGTGTCCTTGTTCGGAGTCACCTAGTGCAG,65300 fluorescence intensity (a.u.)
8,TGGGTCATTTATTGATTATTGTATTATTGTTCCTTATATTCGGAGTCACCTAGTGCAG,10300 fluorescence intensity (a.u.)
9,CCATCACATCCGTTGGCCTAATTGATTTGTGAAGCATCAACGGAGTCACCTAGTGCAG,4240 fluorescence intensity (a.u.)
10,CCAAATTTGATTGGCATCTCAAAACTGTCGTATAATTGGGCGGAGTCACCTAGTGCAG,65500 fluorescence intensity (a.u.)
11,TTGATTGGAAAGATTGGAAAGAATTGAATGCGAATTGGTACGGAGTCACCTAGTGCAG,34500 fluorescence intensity (a.u.)
12,GACTTGACTAATTGATTTGTGTAGATTTCTAAAAGCAAGGCGGAGTCACCTAGTGCAG,58600 fluorescence intensity (a.u.)
13,TGGGAGATTGTATTAAACAGAGGAGAACGATGGCGAAAGGCGGAGTCACCTAGTGCAG,6630 fluorescence intensity (a.u.)
14,AAATCAATCTGATGGGCCGAATTGGAGGCCCATATCCGTGCGGAGTCACCTAGTGCAG,8660 fluorescence intensity (a.u.)
15,CGTAAATTTTCAATAAAATTTTAGTGAAATCAGGAATATGCGGAGTCACCTAGTGCAG,17500 fluorescence intensity (a.u.)
16,AGGCTAATTAACAGAGAGGGGACAATATGCAACAACGTATCGGAGTCACCTAGTGCAG,24000 fluorescence intensity (a.u.)
17,GTGCAAGGATAATTGGTGATTATATTAGTGTATATTTAAGCGGAGTCACCTAGTGCAG,18200 fluorescence intensity (a.u.)
18,GTAATTATAATAATGAGTTACTGATCGAGAGGAGGAGAGGCGGAGTCACCTAGTGCAG,7580 fluorescence intensity (a.u.)
19,TTATTGATTGATTGAATCAGACTGAAATTCCAAACCACGACGGAGTCACCTAGTGCAG,63100 fluorescence intensity (a.u.)
20,AAAATTGAAATTTTCAACATTAAATTTGGATTAGATTTTGCGGAGTCACCTAGTGCAG,19200 fluorescence intensity (a.u.)
21,ATAAATAAATACTCTAATTGCAAGCAACCAACGTCCCAACCGGAGTCACCTAGTGCAG,5780 fluorescence intensity (a.u.)
22,TTTGATTTGTTAATCCAGCTAGTCGTGGGGAATAGTGAAGCGGAGTCACCTAGTGCAG,42700 fluorescence intensity (a.u.)

row,Sequence,binding signal
1,TGGAATGATGTTGGGATTGATGGATGGATGTATGTTTTGTCGGAGTCACCTAGTGCAG,15300 fluorescence intensity (a.u.)
2,CCGTGATTAGCCATAAGTGCTACAGTAACCCACATGTGCTCGGAGTCACCTAGTGCAG,57900 fluorescence intensity (a.u.)
3,ACCAGGAAGTCATAAATTAATGGATCGAATATGACCTGCTCGGAGTCACCTAGTGCAG,3160 fluorescence intensity (a.u.)
4,CTATGTCTGTGTTTGATGATTGCAAGCTGATGTGGGATGGCGGAGTCACCTAGTGCAG,9180 fluorescence intensity (a.u.)
5,TGTGATTGGTAATTGCCGAACTATTTGAAAATGGTGCGTGCGGAGTCACCTAGTGCAG,62300 fluorescence intensity (a.u.)
6,TGTAATAGTGGGTTAATTAATTAGCTTGCCAGCTTCAGGGCGGAGTCACCTAGTGCAG,21900 fluorescence intensity (a.u.)
7,GCATGAAGACATCAATTAATTAATTGCATGGTTACATGCACGGAGTCACCTAGTGCAG,37200 fluorescence intensity (a.u.)
8,ATAAATTACTTTTCGTTTGCAAATATGCTGTTTGAATAAGCGGAGTCACCTAGTGCAG,13300 fluorescence intensity (a.u.)
9,ACCAAACGCCTTGATTGAAACCATCGATATACATATGTAACGGAGTCACCTAGTGCAG,34900 fluorescence intensity (a.u.)
10,CATGACATCGTCATTGACCGTGTCATCGTCAAGATGGATGCGGAGTCACCTAGTGCAG,4420 fluorescence intensity (a.u.)
11,AGGCACGGATTGATGCATTAATTTGGTTGCAATGTAGATGCGGAGTCACCTAGTGCAG,37500 fluorescence intensity (a.u.)
12,ATAATTTGATCAAATTACATGTGATTTTGTGAAATTTACACGGAGTCACCTAGTGCAG,39700 fluorescence intensity (a.u.)
13,TACATCCCTACTAATTGTGTCATGTATCAATAATGATATGCGGAGTCACCTAGTGCAG,3560 fluorescence intensity (a.u.)
14,TTTGATTTGATTTGATTTGATTGAATTAATTTGAGTCCGACGGAGTCACCTAGTGCAG,65400 fluorescence intensity (a.u.)
15,ACCCTTTCAATCATCCTCCTCCAGCAGAGCAAGCAGCCAACGGAGTCACCTAGTGCAG,11000 fluorescence intensity (a.u.)
16,ATGGTTGATTGATTGCATATATTTGAACAAATGATCTTTGCGGAGTCACCTAGTGCAG,65500 fluorescence intensity (a.u.)
17,TACTCTTAGATTGAACAGGCTTCTGGCTCAAAACTTTTGACGGAGTCACCTAGTGCAG,8550 fluorescence intensity (a.u.)
18,ATCCTTATTTGATTCCTGATCAAATTAATACTGCTGCTTTCGGAGTCACCTAGTGCAG,3200 fluorescence intensity (a.u.)
19,CCAATCCACAACATAACCATCAATCATTCATTGACGCAAGCGGAGTCACCTAGTGCAG,4680 fluorescence intensity (a.u.)
20,TTAACTGATTGATGCTCAAGTGGATTGATCGATTTTGTTGCGGAGTCACCTAGTGCAG,65500 fluorescence intensity (a.u.)
21,AGGACTACTATAATTGCAACTGAAATAAAACCTTGGCTTGCGGAGTCACCTAGTGCAG,5450 fluorescence intensity (a.u.)
22,ATGTGTCAATTAATTATTTGCCACTCGCTGTCTATGACATCGGAGTCACCTAGTGCAG,28300 fluorescence intensity (a.u.)
